Where “and” joins values, the source holds several entries; their conditions need not be identical. Equal values may be shown once. Inconclusive results are not listed. A structure can be active in one record and inactive in another. Unmarked numbers belong to inactive results. Calls of active or inactive are those of the source. Calls come from the whole dose curve; as a rule, active = well fitted curve in the direction sought with a large enough effect; inconclusive = small, poorly fitted or top-dose-only effect, or another doubt; inactive = no such curve, though single readings can be large; an effect the other way counts as inactive or inconclusive.

One experiment has as its system MCC-13. Description: qHTS assay to identify novel small-molecules to repurpose for Merkel cell carcinoma treatment (AID 1296009). Note: nearly all actives have a fitted effect of over 60% in size. As to conditions: MCC and control cell lines, CellTiter-Glo viability, 72 h; series mostly up to 46 µM. The procedure, abridged: (§1)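 Luminescence from CellTiter-Glo, read 10 min after addition at room temperature, reported viability following a 72 hr, 37 degree celsius treatment with NPC or MIPE compounds in titration; values normalized to plate controls.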

For another experiment, the system named is MCC-26. The experiment is described as above. As to conditions: MCC and control cell lines, CellTiter-Glo viability, 72 h; series mostly up to 46 µM. Put shortly:
as §1

For another experiment, the system named is MKL-1. Described as above. As to conditions: MCC and control cell lines, CellTiter-Glo viability, 72 h; series mostly up to 46 µM. The procedure, abridged: as §1
The test system of another experiment is MKL-2. Described as above. As to conditions: MCC and control cell lines, CellTiter-Glo viability, 72 h; series mostly up to 46 µM. The procedure, abridged: as §1
The next experiment has as its system UISO. The description is as above. Conditions: MCC and control cell lines, CellTiter-Glo viability, 72 h; series mostly up to 46 µM. The procedure, abridged:
as §1

A further experiment relates to WaGa. The experiment is described as above. As to conditions: MCC and control cell lines, CellTiter-Glo viability, 72 h; series mostly up to 46 µM. Put shortly: as §1
The next experiment deals with C33A. Description: Primary qHTS to identify gynecologic anti-cancer compounds using libraries of approved drugs and bioactive compounds (AID 1345084). Note: nearly all actives have a fitted effect of over 55% in size. As to conditions: Gynecologic cancer cell panel viability, ATPlite luminescence, 48 h; series mostly up to 57.5 µM. Put shortly: (§2)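 48 h compound exposure at 37 C, 5% CO2; five-point qHTS. ATPlite luminescence readout of cell ATP.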

The test system of another experiment is CAOV3. Described as above. As to conditions: Gynecologic cancer cell panel viability, ATPlite luminescence, 48 h; series mostly up to 57.5 µM. Put shortly: as §2
The next experiment concerns CASKI. The experiment is described as above. As to conditions: Gynecologic cancer cell panel viability, ATPlite luminescence, 48 h; series mostly up to 57.5 µM. Put shortly:
as §2

A further experiment deals with Es-2. Described as above. As to conditions: Gynecologic cancer cell panel viability, ATPlite luminescence, 48 h; series mostly up to 57.5 µM. The procedure, abridged:
as §2

Another experiment concerns HeLa. Described as above. Conditions: Gynecologic cancer cell panel viability, ATPlite luminescence, 48 h; series mostly up to 57.5 µM. The procedure, abridged:
as §2

The next experiment concerns Hek293T. The description is as above. As to conditions: Gynecologic cancer cell panel viability, ATPlite luminescence, 48 h, control line for the selectivity index; series mostly up to 57.5 µM. Put shortly: as §2
Another experiment concerns JEG-3. The experiment is described as above. Conditions: Gynecologic cancer cell panel viability, ATPlite luminescence, 48 h; series mostly up to 57.5 µM. Put shortly:
as §2

The next experiment concerns OV90. The experiment is described as above. Conditions: Gynecologic cancer cell panel viability, ATPlite luminescence, 48 h; series mostly up to 57.5 µM. The procedure, abridged: as §2
A further experiment has as its system PA-1. Described as above. Conditions: Gynecologic cancer cell panel viability, ATPlite luminescence, 48 h; series mostly up to 57.5 µM. Put shortly: as §2
The next experiment concerns SKOV3. The description is as above. Conditions: Gynecologic cancer cell panel viability, ATPlite luminescence, 48 h; series mostly up to 57.5 µM. Put shortly: as §2
In a further experiment the test system is Tov-21-G. The experiment is described as above. Conditions: Gynecologic cancer cell panel viability, ATPlite luminescence, 48 h; series mostly up to 57.5 µM. The procedure, abridged: as §2
A further experiment relates to Tov112D. The experiment is described as above. Conditions: Gynecologic cancer cell panel viability, ATPlite luminescence, 48 h; series mostly up to 57.5 µM. The procedure, abridged: as §2
The nature of experiment [1]: Drug repurposing screens with cells derived from glioblastoma tumor samples (AID 1345199). Note: nearly all actives have a fitted effect of over 40% in size. Note: potency is the fitted concentration of half-maximal effect. Conditions: GBM patient neurospheres viability, ATP luminescence, 48 h. The procedure, abridged: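 Primary testing used CD133+ neurospheres from four GBM patients, seven concentrations, 48 h exposure and ATP-based viability; confirmation added three slower-growing patient lines.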

Where [2] appears, read: at 45.9 µM (top of the series), tumour line B.
Setting [3] is: at 45.9 µM (top of the series), tumour line D.
Where [4] appears, read: at 46 µM (top of the series), tumour line A.
% is set by controls: 0 for no effect and ±100 for the full control effect.

As to `O=c1[nH]oc2c1CCNC2`, the molecule was classed as inactive in the experiment with MCC-13, in the experiment on CAOV3, with CASKI, with Hek293T, in the experiment on JEG-3 and with SKOV3. The Potency entry in the experiment with MCC-26, in the experiment on MKL-1, with MKL-2, in the experiment on UISO, with WaGa and in the experiment on C33A was “inactive” each time. Further, the Potency result in the experiment on Es-2, in the experiment on HeLa, with OV90, with PA-1, in the experiment with Tov-21-G and with Tov112D was “inactive” in each case. The activity, negative = cell killing in experiment [1] (setting [2]) is -19.5%; in experiment [1] (setting [3]), -5.63%; in [1] (setting [4]) it was -27.4%.

As to `CCN[C@H](C)Cc1cccc(C(F)(F)F)c1`, the molecule was called inactive in the experiment with MCC-13, with CAOV3, with CASKI, with Hek293T, in the experiment on JEG-3 and with SKOV3. Also, the Potency result with MCC-26, in the experiment on MKL-1, in the experiment with MKL-2, in the experiment on UISO, with WaGa and with C33A was “inactive” in each case. Besides, the Potency result with Es-2, in the experiment on HeLa, in the experiment with OV90, in the experiment with PA-1, with Tov-21-G and in the experiment on Tov112D was “inactive” in each case. The activity, negative = cell killing is -5.97% in experiment [1] (at 91.6 µM (top of the series), tumour line B) and -5.78% in experiment [1] (at 91.6 µM (top of the series), tumour line D).

`c1ccc(CN2CCNCC2)cc1`: the outcome with MCC-13, with CAOV3, in the experiment with CASKI, in the experiment on Hek293T, in the experiment on JEG-3 and with SKOV3 was inactive. For the same molecule, the Potency result with MCC-26, in the experiment on MKL-1, with MKL-2, with UISO, in the experiment with WaGa and with C33A was “inactive” in each case. Also, the Potency result with Es-2, in the experiment with HeLa, in the experiment on OV90, in the experiment with PA-1, with Tov-21-G and in the experiment with Tov112D was “inactive” throughout. Further, the activity, negative = cell killing is 7.52% in experiment [1] (at 194 µM (top of the series), tumour line B) and -7.34% in [1] (at 194 µM (top of the series), tumour line D). The Potency in experiment [1] (tumour line A) was 126 µM (active).

For the molecule `CCCCCCC(=O)CCCCCC/C=C/C[C@@H](O)[C@H](O)[C@@](N)(CO)C(=O)O`, the outcome with MCC-13, in the experiment with CAOV3, in the experiment with CASKI, in the experiment with Hek293T, in the experiment with JEG-3 and with SKOV3 was inactive. Besides, the Potency result in the experiment on MCC-26, in the experiment with MKL-1, in the experiment with MKL-2, in the experiment with UISO, in the experiment on WaGa and in the experiment on C33A was “inactive” in each case. Besides, the Potency entry with Es-2, with HeLa, with OV90, in the experiment on PA-1, with Tov-21-G and in the experiment with Tov112D was “inactive” each time. Further, the activity, negative = cell killing in [1] (setting [2]) was -13.1% and -22.4%; in experiment [1] (setting [3]), -26.9% and -22.9%. For the same molecule, the Potency in [1] (tumour line A) is 35.5 µM (active).

As for `CCC1(CC)C(=O)C=CNC1=O`, the molecule was called inactive in the experiment on MCC-13, in the experiment with CAOV3, with CASKI, in the experiment on Hek293T, with JEG-3 and in the experiment with SKOV3. The Potency result in the experiment with MCC-26, in the experiment on MKL-1, with MKL-2, with UISO, in the experiment on WaGa and in the experiment with C33A was “inactive” in each case. Moreover, the Potency entry in the experiment on Es-2, in the experiment with HeLa, in the experiment on OV90, with PA-1, in the experiment with Tov-21-G and in the experiment with Tov112D was “inactive” each time. In addition, the activity, negative = cell killing was -5.96% in [1] (setting [2]), -8.64% in experiment [1] (setting [3]) and -23.7% in [1] (setting [4]).

In the case of `C[C@]12CC[C@@H]3c4ccc(OC(=O)N(CCCl)CCCl)cc4CC[C@H]3[C@@H]1CC[C@@H]2OP(=O)(O)O`, the molecule was called inactive in the experiment with MCC-13, with CAOV3, in the experiment with CASKI, in the experiment with Hek293T, in the experiment on JEG-3 and in the experiment with SKOV3. Further, the Potency entry with MCC-26, in the experiment on MKL-1, in the experiment with MKL-2, with UISO, in the experiment with WaGa and with C33A was “inactive” in each case. Moreover, the Potency result in the experiment on Es-2, with HeLa, in the experiment with OV90, in the experiment with PA-1, in the experiment with Tov-21-G and with Tov112D was “inactive” each time. The activity, negative = cell killing was -5.05% in experiment [1] (setting [2]) and -6.53% in experiment [1] (setting [3]).
